Laboratory results published in PubChem BioAssay (NCATS).
Unmarked numbers belong to inactive results. Records with an inconclusive call do not appear. Where a call stands in place of a potency, no number is given. The source made the active and inactive calls. Unless noted, calls follow the shape of the dose curve; as a rule, active = well fitted curve in the direction sought with a large enough effect; inconclusive = small, poorly fitted or top-dose-only effect, or another doubt; inactive = no such curve, though single readings can be large; an effect the other way counts as inactive or inconclusive.

Key:
[1] = target: Lysosomal acid glucosylceramidase (Homo sapiens) (UniProt P04062); assay: Glucocerebrosidase-p2 (AID 348; in the data active = potency below about 10 µM; also: potency is read from the fitted curve at half-maximal effect); conditions: purified GBA, blue fluorogenic substrate, 40 min
Lysosomal acid glucosylceramidase (Homo sapiens), sequence (P04062 whole entry, looked up): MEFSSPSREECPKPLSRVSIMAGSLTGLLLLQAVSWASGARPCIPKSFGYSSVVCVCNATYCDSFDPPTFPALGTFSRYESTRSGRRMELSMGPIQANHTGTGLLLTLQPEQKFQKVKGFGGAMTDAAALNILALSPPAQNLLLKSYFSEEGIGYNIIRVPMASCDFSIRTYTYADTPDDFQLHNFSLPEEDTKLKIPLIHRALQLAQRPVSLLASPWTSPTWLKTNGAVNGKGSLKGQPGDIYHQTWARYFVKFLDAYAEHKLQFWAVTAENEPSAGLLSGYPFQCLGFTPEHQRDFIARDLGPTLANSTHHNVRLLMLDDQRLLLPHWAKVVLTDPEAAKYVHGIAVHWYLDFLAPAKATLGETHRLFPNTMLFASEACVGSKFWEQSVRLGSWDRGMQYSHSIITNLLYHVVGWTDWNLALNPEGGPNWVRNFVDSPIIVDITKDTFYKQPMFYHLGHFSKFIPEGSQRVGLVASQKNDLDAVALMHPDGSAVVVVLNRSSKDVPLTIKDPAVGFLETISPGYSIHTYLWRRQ
Summary of the method: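 Compounds titrated from 0.6 nM upwards against 0.2 nM enzyme in pH 5.9 citric acid/KH2PO4, taurocholate, tween-20; blue fluorogenic substrate 80 uM, 40 min room temperature, stopped and read Ex 365/Em 440 for AC50.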

[2] = AP1 Signaling Pathway (AID 357; active = well fitted curve in either direction with a large enough effect, not every such curve was filed as active;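 also: ME-180 reporter cells stimulated with EGF at its EC50 level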); conditions: ME-180 AP-1-bla reporter, EGF-induced, beta-lactamase ratio, 5 h; at 7.69 µM (top of the series) unless noted
Summary of the method: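 In this screen, ME-180 cells in Opti-MEM with 0.5% dialyzed FBS received EC50 EGF and compound titrations for 5 h. AP-1 reporter beta-lactamase was detected via CCF4 ratio, giving AC50 for positive and negative modulators.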

[3] = NFAT Signaling Pathway (AID 444; active = well fitted curve in either direction with a large enough effect, not every such curve was filed as active;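 also: carbachol stimulus at about its EC50 of 1 µM final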); conditions: Jurkat NFAT-bla M1, carbachol, beta-lactamase ratio, 5 h; at 7.69 µM (top of the series) unless noted
Summary of the method: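 Jurkat cells with NFAT-driven β-lactamase reporter and co-expressed M1 receptor, stimulated with carbachol (final 1 uM, ~EC50), compound titration, 5 h at 37 °C. CCF4 loaded 1 h at RT; 460/530 nm ratio gave %activity and AC50.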

[4] = Stat Signaling Pathway (AID 446; active = well fitted curve in either direction with a large enough effect, not every such curve was filed as active;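 also: ME-180 cervical cancer cells given 40 pM IL-6 alongside compound; SIE-controlled beta-lactamase reporter measured as 460/530 nm FRET emission ratio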); conditions: ME-180 SIE beta-lactamase reporter, IL-6 stimulated, 5 h; at 7.69 µM (top of the series) unless noted
Summary of the method: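 ME-180 cells carrying a SIE-driven beta-lactamase reporter are stimulated with 40 pM IL-6 for 5 h at 37C in the presence of compound. The 460/530 nm FRET substrate ratio is read after 2.5 h at RT. Data are normalised to 300 pM IL-6 and to 125 nM JAK inhibitor controls.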

[5] = target: Glucocorticoid receptor (Homo sapiens) (UniProt P04150); assay: GR-GFP Redistribution (AID 450;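 active = compounds whose dose series gives a full or clear partial fitted curve of increased nuclear translocation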; also: potency is read from the fitted curve at half-maximal effect); conditions: U2OS GR-GFP nuclear translocation, laser cytometry, 2 h
Glucocorticoid receptor (Homo sapiens), sequence (P04150 whole entry, looked up, the tested form may be a part): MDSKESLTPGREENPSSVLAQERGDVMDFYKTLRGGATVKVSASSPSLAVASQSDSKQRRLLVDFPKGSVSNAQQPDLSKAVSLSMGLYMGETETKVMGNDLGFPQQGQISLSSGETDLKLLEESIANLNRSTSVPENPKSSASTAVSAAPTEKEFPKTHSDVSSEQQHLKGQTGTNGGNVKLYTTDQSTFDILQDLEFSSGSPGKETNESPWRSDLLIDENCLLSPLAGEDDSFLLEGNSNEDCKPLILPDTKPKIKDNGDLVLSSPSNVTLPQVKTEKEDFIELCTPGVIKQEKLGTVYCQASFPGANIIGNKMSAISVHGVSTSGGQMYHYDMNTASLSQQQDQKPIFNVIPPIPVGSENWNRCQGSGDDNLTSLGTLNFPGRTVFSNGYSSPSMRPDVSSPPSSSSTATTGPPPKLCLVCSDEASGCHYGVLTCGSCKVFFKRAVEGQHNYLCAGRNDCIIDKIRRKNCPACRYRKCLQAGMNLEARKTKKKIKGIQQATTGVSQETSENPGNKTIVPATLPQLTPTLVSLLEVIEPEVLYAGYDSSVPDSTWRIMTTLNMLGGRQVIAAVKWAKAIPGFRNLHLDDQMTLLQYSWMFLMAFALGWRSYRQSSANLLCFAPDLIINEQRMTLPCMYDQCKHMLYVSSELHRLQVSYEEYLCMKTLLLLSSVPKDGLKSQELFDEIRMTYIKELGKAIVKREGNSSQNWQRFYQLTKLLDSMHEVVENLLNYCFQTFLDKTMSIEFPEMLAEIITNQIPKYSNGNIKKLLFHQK

[6] = target: Mitogen-activated protein kinase 10 (Mus musculus) (UniProt Q61831); assay: JNK3 AlphaScreen Assay (AID 530; active = well fitted curve in either direction with a large enough effect, not every such curve was filed as active;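 also: kinase came from lysate of stimulated human HepG2 cells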; also: potency is read from the fitted curve at half-maximal effect;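 as to activity change, negative = inhibition: signal reports phosphorylation of biotinylated GST-cJun 1-79 at Ser73 with 10 µM ATP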); conditions: JNK3 lysate, c-Jun phosphorylation; series mostly up to 57.1 µM
Summary of the method: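 qHTS format: compounds tested as titrations against IL-1beta/TNF-alpha-activated HepG2 lysate JNK3 with biotin-GST-cJun substrate and 10 uM ATP at room temperature. Loss of anti-phospho-cJun AlphaScreen signal indicates inhibition.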

[7] = target: 3',5'-cyclic-AMP phosphodiesterase 4B (Homo sapiens) (UniProt Q07343); assay: qHTS Assay for Inhibitors of PDE-IV (AID 607; active = well fitted activation curve with a large enough effect in the main read-out, with a control signal flat, not every such curve was filed as active); conditions: HEK293 ACTOne CNG channel cells, membrane potential fluorescence; series mostly up to 22.9 µM
3',5'-cyclic-AMP phosphodiesterase 4B (Homo sapiens), sequence (Q07343 whole entry, looked up): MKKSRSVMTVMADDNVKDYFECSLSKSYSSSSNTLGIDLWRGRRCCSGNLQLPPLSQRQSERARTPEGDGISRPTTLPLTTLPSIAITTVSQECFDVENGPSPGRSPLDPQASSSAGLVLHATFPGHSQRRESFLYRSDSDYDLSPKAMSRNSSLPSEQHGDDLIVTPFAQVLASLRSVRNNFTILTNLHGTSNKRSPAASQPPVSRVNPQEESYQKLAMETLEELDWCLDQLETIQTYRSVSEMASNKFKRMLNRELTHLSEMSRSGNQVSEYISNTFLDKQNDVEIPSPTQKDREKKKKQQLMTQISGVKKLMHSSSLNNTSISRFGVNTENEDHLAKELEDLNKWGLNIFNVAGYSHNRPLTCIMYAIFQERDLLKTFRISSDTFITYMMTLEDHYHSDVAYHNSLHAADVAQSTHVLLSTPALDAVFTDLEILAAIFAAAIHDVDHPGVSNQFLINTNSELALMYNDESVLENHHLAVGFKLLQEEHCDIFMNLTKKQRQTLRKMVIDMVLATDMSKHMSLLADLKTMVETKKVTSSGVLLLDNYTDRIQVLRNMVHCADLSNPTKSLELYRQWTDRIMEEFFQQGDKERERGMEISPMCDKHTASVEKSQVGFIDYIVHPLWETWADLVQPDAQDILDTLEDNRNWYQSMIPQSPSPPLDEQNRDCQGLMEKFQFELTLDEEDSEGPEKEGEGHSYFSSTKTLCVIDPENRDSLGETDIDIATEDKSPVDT
Summary of the method: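 HEK293 ACTOne cells with CNG channel (1000/well), endogenous PDE4; membrane potential dye, compounds up to 22.9 uM final. Fluorescence Ex 535/Em 590; RO 20-1724 (100 uM final) as reference.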

[8] = target: Cytochrome P450 3A4 (Homo sapiens) (UniProt P08684); assay: qHTS Assay for Activators of Cytochrome P450 3A4 (AID 885); conditions: recombinant CYP3A4, Luciferin-PPXE luminescence, 60 min; series mostly up to 57.1 µM; also: nearly all actives have a fitted effect of over 65% in size
Cytochrome P450 3A4 (Homo sapiens), sequence (P08684 whole entry, looked up): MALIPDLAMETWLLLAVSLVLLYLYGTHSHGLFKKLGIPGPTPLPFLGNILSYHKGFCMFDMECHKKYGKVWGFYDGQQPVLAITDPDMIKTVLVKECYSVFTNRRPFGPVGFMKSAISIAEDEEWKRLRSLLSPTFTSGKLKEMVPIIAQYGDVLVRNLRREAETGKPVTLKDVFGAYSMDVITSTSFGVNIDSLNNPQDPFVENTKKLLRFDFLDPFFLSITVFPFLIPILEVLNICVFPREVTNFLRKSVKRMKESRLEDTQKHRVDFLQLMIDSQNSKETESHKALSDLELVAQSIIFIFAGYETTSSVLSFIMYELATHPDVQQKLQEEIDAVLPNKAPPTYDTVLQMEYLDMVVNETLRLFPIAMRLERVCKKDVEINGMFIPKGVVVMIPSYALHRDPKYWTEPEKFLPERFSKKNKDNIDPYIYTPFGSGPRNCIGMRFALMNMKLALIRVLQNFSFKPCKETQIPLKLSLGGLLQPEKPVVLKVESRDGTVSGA
Summary of the method: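 Human CYP3A4 (20 nM) with Luciferin-PPXE at 25 uM (its KM) in 200 mM KPO4; 10 min compound preincubation, then NADPH regeneration and 60 min reaction at RT. Luciferin read by luminescence; normalized to 57 uM ketoconazole full inhibition.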

[9] = target: Dual specificity protein kinase CLK4 (Homo sapiens) (UniProt Q9HAZ1); assay: qHTS Assay for Inhibitors of CDC-like Kinase 4 (Kinase-Glo Assay) (AID 1770); conditions: recombinant Clk4, Kinase-Glo ATP depletion luminescence; series mostly up to 66.7 µM; also: nearly all actives have a fitted effect of over 65% in size; also: potency is read from the fitted curve at half-maximal effect
Dual specificity protein kinase CLK4 (Homo sapiens), sequence (Q9HAZ1 whole entry, looked up): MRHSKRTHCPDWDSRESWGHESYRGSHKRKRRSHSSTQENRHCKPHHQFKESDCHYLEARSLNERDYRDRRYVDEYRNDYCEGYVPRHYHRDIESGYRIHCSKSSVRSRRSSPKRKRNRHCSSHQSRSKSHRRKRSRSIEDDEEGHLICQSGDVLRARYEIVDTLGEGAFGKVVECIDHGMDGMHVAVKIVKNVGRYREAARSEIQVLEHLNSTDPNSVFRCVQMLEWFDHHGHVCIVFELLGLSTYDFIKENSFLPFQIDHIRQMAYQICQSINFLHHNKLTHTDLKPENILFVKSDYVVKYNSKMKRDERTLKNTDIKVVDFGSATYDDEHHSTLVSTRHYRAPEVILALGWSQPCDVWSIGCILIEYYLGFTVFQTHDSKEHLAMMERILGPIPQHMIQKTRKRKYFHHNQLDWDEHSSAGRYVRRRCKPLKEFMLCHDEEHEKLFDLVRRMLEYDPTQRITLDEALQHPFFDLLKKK
Summary of the method: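 Inhibition was judged from remaining ATP, measured by Ultra-Glo luciferase bioluminescence after Clk4 (25 nM) had acted on RS peptide at 1 uM ATP for 4.5 hours, room temperature.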

[10] = target: Dual specificity protein kinase CLK4 (Homo sapiens) (UniProt Q9HAZ1); assay: qHTS Assay for Inhibitors of CDC-like Kinase 4 (ADP-Glo Assay) (AID 1771); conditions: recombinant CLK4, ADP-Glo luminescence; series mostly up to 80 µM; also: nearly all actives have a fitted effect of over 70% in size; also: potency is read from the fitted curve at half-maximal effect
Summary of the method: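 Kinase reaction: Clk4 at 25 nM, RS repeat peptide substrate at 100 uM, ATP at 1 uM, 1 hr, room temperature. Product ADP detected as luciferase signal via ADP-Glo.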

[11] = target: Dual specificity protein kinase CLK4 (Homo sapiens) (UniProt Q9HAZ1); assay: qHTS Assay for Inhibitors of CDC-like Kinase 4 (ADP-FP Assay) (AID 1795); conditions: Transcreener ADP fluorescence polarization; series mostly up to 50 µM; also: nearly all actives have a fitted effect of over 60% in size; also: potency is read from the fitted curve at half-maximal effect;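 as to activity change, negative = inhibition: recombinant human CLK4 phosphorylating RS repeat peptide at 1 µM ATP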
Summary of the method: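 Inhibition of ADP formation by 6.25 nM Clk4 is measured using 1 uM ATP and 100 uM RS repeat peptide over one hour. Produced ADP displaces a fluorescent tracer from antibody, lowering polarization.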

[12] = target: Ubiquitin carboxyl-terminal hydrolase 1 (Homo sapiens) (UniProt O94782); assay: Inhibitors of USP1/UAF1: Pilot qHTS (AID 504865); conditions: purified USP1/UAF1, Ub-rhodamine cleavage fluorescence; series mostly up to 54.9 µM;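 also: rhodamine fluorescence freed from ubiquitin-rhodamine substrate followed over time; top concentration of the series differs between compounds; nearly all actives have a fitted effect of over 35% in size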
Ubiquitin carboxyl-terminal hydrolase 1 (Homo sapiens), sequence (O94782 whole entry, looked up): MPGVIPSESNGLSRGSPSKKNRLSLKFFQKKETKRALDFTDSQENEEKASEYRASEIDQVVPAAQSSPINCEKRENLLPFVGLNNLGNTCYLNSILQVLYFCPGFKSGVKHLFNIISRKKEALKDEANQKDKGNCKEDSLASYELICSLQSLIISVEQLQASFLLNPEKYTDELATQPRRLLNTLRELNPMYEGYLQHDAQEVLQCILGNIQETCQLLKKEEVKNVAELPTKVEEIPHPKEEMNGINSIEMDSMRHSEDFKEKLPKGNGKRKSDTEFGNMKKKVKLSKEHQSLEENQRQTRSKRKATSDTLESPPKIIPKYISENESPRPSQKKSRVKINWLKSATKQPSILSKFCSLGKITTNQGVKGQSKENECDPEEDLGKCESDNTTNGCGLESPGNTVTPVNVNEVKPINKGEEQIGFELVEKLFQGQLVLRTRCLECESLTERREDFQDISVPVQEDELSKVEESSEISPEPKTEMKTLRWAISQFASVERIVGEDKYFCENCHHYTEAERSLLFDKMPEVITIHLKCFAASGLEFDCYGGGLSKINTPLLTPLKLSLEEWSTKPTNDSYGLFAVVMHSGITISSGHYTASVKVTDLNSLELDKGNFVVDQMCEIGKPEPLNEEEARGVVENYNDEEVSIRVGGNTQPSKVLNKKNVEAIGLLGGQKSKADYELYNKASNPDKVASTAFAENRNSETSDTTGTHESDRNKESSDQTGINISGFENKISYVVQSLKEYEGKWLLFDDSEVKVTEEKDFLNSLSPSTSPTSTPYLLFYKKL
Summary of the method: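 Kinetic fluorescence assay: 1nM USP1/UAF1, 15 min compound preincubation, then 150nM Ub-Rho; 480/540 nm.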

[13] = Primary qHTS for small molecule stabilizers of the endoplasmic reticulum resident proteome: Secreted ER Calcium Modulated Protein (SERCaMP) assay (AID 1508630); conditions: SH-SY5Y GLuc-SERCaMP (Gaussia luciferase released on ER calcium loss) secretion, thapsigargin, luminescence; series mostly up to 38.4 µM
Summary of the method: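 GLuc-SERCaMP-expressing SH-SY5Y cells, pretreated 16 h with compound, are challenged with thapsigargin to empty ER calcium stores; after 4 h, coelenterazine is added directly to the medium and luminescence is imaged.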

[14] = target: Glucocorticoid receptor (Homo sapiens) (UniProt P04150); assay: GR-EFC Redistribution (AID 451; calls by dose curve; also: potency is read from the fitted curve at half-maximal effect); conditions: CHO-K1 GR-EFC translocation, beta-gal luminescence, 2 h
Summary of the method: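 CHO-K1 cells expressing nuclear EA and GR-ED fragments of b-gal; compounds titrated up to 46 uM final, 2 h at 37 C. GR nuclear translocation read as complemented b-gal luminescence after 1 h RT detection.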

[15] = target: Cytochrome P450 1A2 (Homo sapiens) (UniProt P05177); assay: p450-cyp1a2 (AID 410; calls by dose curve; also: potency is read from the fitted curve at half-maximal effect); conditions: recombinant CYP1A2, luciferin-ME demethylation, luminescence; series mostly up to 57 µM
Cytochrome P450 1A2 (Homo sapiens), sequence (P05177 whole entry, looked up): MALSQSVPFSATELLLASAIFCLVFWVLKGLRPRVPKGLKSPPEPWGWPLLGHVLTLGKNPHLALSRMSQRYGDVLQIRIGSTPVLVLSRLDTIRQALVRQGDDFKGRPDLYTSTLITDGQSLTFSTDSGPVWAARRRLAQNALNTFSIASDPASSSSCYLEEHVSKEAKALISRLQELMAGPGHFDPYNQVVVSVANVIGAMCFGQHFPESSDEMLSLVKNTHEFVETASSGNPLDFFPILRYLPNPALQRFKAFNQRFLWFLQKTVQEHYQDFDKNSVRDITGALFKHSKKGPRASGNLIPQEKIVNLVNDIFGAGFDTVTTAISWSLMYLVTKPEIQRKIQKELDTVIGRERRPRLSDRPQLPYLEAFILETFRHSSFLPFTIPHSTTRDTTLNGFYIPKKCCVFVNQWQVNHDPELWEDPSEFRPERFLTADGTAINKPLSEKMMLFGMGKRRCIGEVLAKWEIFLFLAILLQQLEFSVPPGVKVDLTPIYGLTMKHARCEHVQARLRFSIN
Summary of the method: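 Inhibition was calculated relative to 57 uM furafylline (full inhibition). The reaction used human CYP1A2 at 20nM with Luciferin-ME at its Km, 100uM, driven by an NADPH-regenerating system for 60 min at room temperature.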

[16] = qHTS Assay for Identification of Small Molecule Agonists for Hypoxia Response Element Signaling Pathway (AID 914; active = well fitted activation curve with a large enough effect in the signal ratio, with a control signal flat, not every such curve was filed as active; the % refers to the signal ratio; also: potency is read from the fitted curve at half-maximal effect); conditions: ME-180 HRE-bla reporter, beta-lactamase ratio, CoCl2, 17 h; activation: active compounds read high
Summary of the method: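 ME-180 cells carrying an HRE-driven beta-lactamase reporter were treated with compounds in a titration series plus an EC50 level of CoCl2 for 17 h at 37 degrees Celsius; CCF4 readout as the 460nm/530nm ratio gave AC50 values.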

SMILES | Potency [1] [µM] | activity change, negative = inhibition [2] [%] | activity change, negative = inhibition [3] [%] | activity, negative = inhibition [4] | Potency [5] [µM] | Potency [6] | Potency [7] | Potency [8] | Potency [9] | Potency [10] | Potency [11] | Potency [12] | outcome [13] | Potency [14] [µM] | Potency [15] | Potency [16]
O=c1c(-c2ccccc2)nc2cnc(Nc3ccccc3)nc2n1C[C@H]1CCCO1 | > 11.4 | 1.69 | -14.2 | -4.27% | > 9.22 | inactive | inactive | inactive | inactive | inactive | inactive | inactive | inactive |  |  | 
FC(F)(F)c1ccccc1-c1cncnc1NCc1ccccc1 | > 11.4 | -12.5 | -25.7 | 8.04% |  | inactive |  |  | inactive | inactive | inactive | inactive | inactive | > 46 |  | 
c1ccc(CNc2ncnc3ccc(-c4ccoc4)cc23)cc1 | > 11.4 | -25 | 11.4 | -19.6% | > 46 | inactive | inactive |  | 14.1 µM (active) | 12.6 µM (active) | 12.6 µM (active) | inactive | inactive | > 46 |  | 
COc1ccc(CNc2nc(-c3ccc(N(C)C)cc3)nc3ccccc23)c(OC)c1 | > 11.4 | 5.6 |  | 23.2% | > 46 | inactive |  | inactive | inactive | inactive | inactive | inactive | inactive | > 46 |  | 
CCNc1ncc2nc(-c3ccc(Cl)cc3)c(=O)n(Cc3cccc(OC)c3)c2n1 | > 11.4 |  |  |  | > 9.22 | inactive | inactive |  | inactive | inactive | inactive | inactive | inactive | > 46 | inactive | 0.316 µM (active)
Cc1noc(C)c1-c1ccc2ncnc(Nc3ccccc3)c2c1 | > 11.4 | -6.37 |  |  | > 46 | inactive | inactive |  | 6.31 µM (active) | 7.94 µM (active) | 10 µM (active) | inactive | inactive | > 46 |  | 
COc1cccc(Cn2c(=O)c(-c3cccs3)nc3cnc(N4CCNCC4)nc32)c1 | > 11.4 |  |  | 114% [activator] (active) | > 9.22 | 3.98 µM [activator] (active) | inactive | inactive | inactive | inactive | inactive | inactive | inactive | > 46 | 15.8 µM (active) | 
